PubChem BioAssay AID624415 (National Center for Advancing Translational Sciences (NCATS), 2012)
About 60 (0.02%) of roughly 390,000 compounds were called active. No stated cut-off is given here; in the data, active means activity change below about -50%; inconclusive means between about -30% and that limit; inactive means weaker than that. For the sample, actives were picked, then their nearest neighbours and some compounds at random.

target: Mucolipin-1 (Homo sapiens) (UniProt Q9GZU1); assay: qHTS for Inhibitors of the Human Mucolipin Transient Receptor Potential 1 (TRPML1); conditions: TRPML1-inducible cells, Ca2+ dye fluorescence, FDSS; hits give low values; inhibition of EC80 agonist-evoked calcium signal;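 further: stimulus is agonist 54-4 at its EC80 concentration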
Sequence (Q9GZU1 whole entry, looked up, the tested form may be a part): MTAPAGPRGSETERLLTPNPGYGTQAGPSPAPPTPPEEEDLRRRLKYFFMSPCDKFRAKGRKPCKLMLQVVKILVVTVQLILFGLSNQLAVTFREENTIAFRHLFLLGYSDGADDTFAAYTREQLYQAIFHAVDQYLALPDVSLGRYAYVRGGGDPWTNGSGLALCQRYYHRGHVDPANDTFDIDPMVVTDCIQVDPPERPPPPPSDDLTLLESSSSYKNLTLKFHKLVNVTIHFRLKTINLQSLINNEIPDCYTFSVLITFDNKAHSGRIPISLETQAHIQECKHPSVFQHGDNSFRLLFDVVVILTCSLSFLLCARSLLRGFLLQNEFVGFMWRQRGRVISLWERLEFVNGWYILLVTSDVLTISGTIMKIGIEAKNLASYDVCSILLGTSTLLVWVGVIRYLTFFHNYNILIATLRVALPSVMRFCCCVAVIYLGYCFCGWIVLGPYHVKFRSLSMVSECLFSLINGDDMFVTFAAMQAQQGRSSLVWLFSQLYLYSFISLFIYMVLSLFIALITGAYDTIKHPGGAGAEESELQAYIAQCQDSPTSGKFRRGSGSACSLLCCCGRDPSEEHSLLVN
Excerpt: Mutations of human Mucolipin transient receptor potential 1 (TRPML1) cause type IV mucolipidosis (ML4), a devastating neurodegenerative disease in young children. […] Currently, there is no treatment for ML4. […] Under physiological conditions, TRPMLs regulate membrane trafficking by transducing information about PI(3,5)P2 levels into changes in juxtaorganellar Ca2+, thereby triggering membrane fusion/fission events in the late endocytic pathways (endolysosomal trafficking). In addition, TRPML1 mediates release of Fe2+ from late endosomes and lysosomes, which is essential for cellular iron metabolism. Thus, impaired ion (Ca2+ and Fe2+) homeostasis underlies lysosomal dysfunction and ML4 phenotypes. In ML4 cells, the problem is twofold. First, defective Ca2+-dependent membrane trafficking due to TRPML1-deficiency causes accumulation of lipids and other bio-materials in the lysosome. The second strike comes from the lysosomal iron overload (due to impairment of TRPML1's Fe2+ conductivity), which converts the accumulated materials into the nondegradable (resistant to lysosomal degradation) lipofuscin (also called aging pigment) in the lysosome. Lipofuscin accumulation dramatically compromises the functions of lysosomes.
Niemann-Pick type C (NPC) disease is another lysosome storage disease (LSD) with severe neurodegeneration during the childhood. Currently, there is no cure for NPC. […] Thus, TRPML1 is likely to be an essential regulator of lysosome ion homeostasis. We specifically hypothesize that stimulating TRPML1's Fe2+/Ca2+ channel activity in the lysosome using synthetic agonists can alleviate neurodegeneration associated with ML4 or NPC.
To this end, a high throughput screen was developed in a miniaturized format to screen against the Molecular Libraries Small Molecule Repository (MLSMR) to find small molecules that act either as inhibitors or agonist against the TRPML1 channel.
NIH Chemical Genomics Center [NCGC]
NIH Molecular Libraries Probe Centers Network [MLPCN]
Assay Submitter (PI): Haoxing Xu, University of Michigan Ann Arbor
TRPML1-DL cells are dissociated from flasks, counted and, brought up to a density of 500,000 cells per mL of media containing a 1X Tet inducer. Using a Multidrop Combi, 3 uL of this cell solution is dispensed to each well of a 1536 TC treated, black, clear bottom hi base plate for a final cell density of 1,500 cells per well. The assay plates are incubated overnight (approximately 16 hours) at 37 degrees C and 5% CO2. Using a Multidrop Combi, 2 uL of ABD Ca8 no wash dye plus quencher is added to each well. The assay plates incubate at room temperature in the dark for 45-90 minutes. The assay plate is read on the FDSS using the following protocol: 10 second baseline read, 23 nL of compounds and controls are added using 1536 pintool, agonist read for 110 seconds, 1 uL EC80 addition (4 uM final 54-4 diluted in media), antagonist read for 110 seconds.
On the % scale 0 is the no-effect control and ±100 the full control effect.

Activity change, negative = inhibition, inactive:
COc1ccc2c(c1)Cc1sc(NC(=O)c3ccccc3Br)nc1-2 -10.7%, Cc1ccc(NC(=O)NC(C)c2c(-n3cccc3)sc(C)c2C)c(C)c1 (centres undefined) 43%, CCOC(=O)C1CCN(C(c2ccc(F)cc2)c2sc3nc(-c4ccco4)nn3c2O)CC1 (centres undefined) -5.17%, COc1ccc(CCC(=O)NCc2ccc3c(c2)CCN3C(=O)c2ccc(F)cc2)cc1 -24.8%, Cc1ccc(Cl)cc1-n1ncc2c(N3CCC(C(N)=O)CC3)ncnc21 0.447%, O=C(Nc1ccc2c(c1)OCO2)c1cc(-c2cccc(Cl)c2)on1 1.26%, CCCn1c(=N)c(C(=O)NCc2ccccc2)cc2c(=O)n3cccc(C)c3nc21 -0.876%, Cc1ccc(OCCSc2nc(C)c(Cc3ccccc3)c(=O)[nH]2)cc1 -16.6%, CCn1cc2nc(SCc3ccccc3Cl)n(CCc3ccccc3)c(=O)c2n1 -16.2%, O=C(COc1ccccc1)NCc1ccc2c(c1)CCN2C(=O)c1ccc(F)cc1 25.6%, Cc1nc(SCC(=O)N2CCN(c3ccccc3)CC2)[nH]c(=O)c1C 14.8%, C#CC(C)(CC)NC(=O)Cn1nnc(-c2ccc(OCc3c(F)cccc3Cl)cc2)n1 (centres undefined) -6.13%, Cc1ccccc1NC(=O)Cn1c(=O)n(CCc2ccccc2)c(=O)c2ccccc21 -6.8%, COc1ccc(C2CC(=O)N(Cc3ccccc3C)c3c2c(C)nn3-c2nc(C)cc(C)n2)c(OC)c1 (centres undefined) 35.7%, CC(=O)Nc1ccc(NC(=O)C2CCCN(S(=O)(=O)c3ccc4c(c3)CCCC(=O)N4)C2)cc1 (centres undefined) -7.84%, COc1ccc(NC(=O)CSc2nc3ncccc3[nH]2)c(OC)c1 -10.8%, COc1ccc(C2/C=C\CN(Cc3ccco3)C(C)C(=O)N2Cc2ccc(F)cc2)cc1 (centres undefined) 19.9%, COc1ccc(CN2CCC(=O)c3ccccc3S2(=O)=O)cc1 -9.22%, COc1ccccc1-c1ccnc2[nH]n(-c3ccccc3)c(=O)c12 -0.876%, COc1cccc2cc(-c3nc(Cl)c4c5c(sc4n3)CC(C)CC5)c(=O)oc12 (centres undefined) -7.72%, O=C1CN(Cc2ccccc2)S(=O)(=O)c2ccccc21 2.64%, Cn1nnc2c(N3CCN(c4ccccc4)CC3)ncnc21 -12.6%, CCCSc1ncc(Cl)c(C(=O)Nc2sc3c(c2C(=O)NCCOC)CCCC3)n1 20.3%, Oc1ccc(Cl)cc1C1C=C(c2ccc3c(c2)OCO3)NC(c2c(F)cccc2Cl)N1 (centres undefined) -4.64%, COc1cc(NC(=O)c2noc3c2CSc2ccccc2-3)cc(OC)c1OC 8.19%, Cc1ccc(-c2nn3c(=O)cc(CN4CCN(C(=O)Nc5cccc(C(F)(F)F)c5)CC4)nc3s2)cc1 -11.5%, CCN(CC)CCNC(=O)c1cc2c(=O)oc3ccc(C)cc3c2s1 -8.55%, COC(=O)c1scc(-c2ccc(C)cc2)c1S(=O)(=O)Nc1cc(Cl)c(OC)cc1OC 37.6%, COc1ccc(C(CCN2CCOCC2)c2c(OC)cc(OC)c3c2OC(=O)CC3c2ccc(OC)cc2)cc1 (centres undefined) -3.63%, COC(=O)c1ccccc1NC(=O)Cn1c(=O)n(-c2cccc(C(F)(F)F)c2)c(=O)c2c(C)c(C)sc21 -25.8%, CCCOc1ccc(C(=O)Nc2ccc3oc(-c4cccc(Cl)c4Cl)nc3c2)cc1 -2.03%, O=C(CN1CCN(Cc2ccc(Cl)cc2)C1=O)NCc1ccc(F)cc1 3.6%, O=C(CCS(=O)(=O)c1cc(Br)cc2c1N(C(=O)C1CC1)CC2)Nc1ccc(Br)cc1F -10.7%, CCc1nc2onc(C)c2c(=O)n1CC(=O)O -8.95%, COc1cc(Br)cc2cc(S(=O)(=O)c3ccccc3)c(=O)oc12 0.895%, CCc1ccc(CNC(=O)C2CCN(c3nn4cc(-c5ccc(F)cc5)nc4s3)CC2)cc1 20.9%, Cc1cc(C)cc(OCC(=O)Nc2c(C(=O)c3ccccc3)oc3ccccc23)c1 -3.38%, CCOC(=O)c1cccc(NS(=O)(=O)c2cc(-c3cnc(C)o3)ccc2OC)c1 21%, Cc1ccccc1CNC(=O)CSc1nnc(C)c2c(C)n(-c3ccccc3)nc12 2.86%, O=C(Nc1ccc(OC(F)(F)F)cc1)c1cc2c(=O)n3ccccc3nc2s1 9.57%, C=C1CCN(C(CC(C)C)C(=O)N2CCOCC2)S(=O)(=O)c2ccccc21 (centres undefined) -14.1%, COc1ccc(N2C(=O)CS(=O)(=O)C23C(=O)N(Cc2ccc(C)cc2)c2ccccc23)cc1Cl (centres undefined) 40.4%, CCN(CC)CCNC(=O)Cn1ncc2c3ccccc3n(Cc3ccccc3C)c2c1=O 1.87%, COc1ccc(NC(=O)CSc2nnc(-c3nnn(-c4ccc(F)cc4)c3C)o2)cc1 30.2%, CC(=O)Nc1ccc(NC(=O)c2cc3sccc3n2Cc2ccc(F)cc2)cc1 8.5%, CC1=C(C(=O)OCc2ccc(C)cc2)C(c2ccccc2Cl)CC(=O)N1 (centres undefined) 31.3%, Cc1ccc(Cl)cc1NC(=O)CSc1nc2ccccc2nc1Cc1ccccc1 5.62%, Cc1c(NC(=O)C(C)(C)C)cccc1-c1nc2ccccc2s1 -0.118%, Cc1cc2c(cc1C)C(c1cccc(OC(C)C)c1)CC(=O)N2 (centres undefined) -6.57%, Cc1ccccc1OCc1nc2c3cnn(-c4ccccc4F)c3ncn2n1 -5.46%, Cc1ccc(OCC(=O)Nc2ccc(OCc3cc(=O)n4c(C)csc4n3)cc2)cc1C 21.1%, CCOC(=O)c1ccc(-c2ccc(/C=C(\C#N)C(=O)Nc3ccc(OCC)cc3)o2)cc1 10.3%, Cc1ccc(-n2c(SCC(=O)c3ccccc3)nc3c([nH]c4ccccc43)c2=O)cc1 13.9%, Cc1cc(C)cc(NC(=O)Cc2csc(C)n2)c1 2.64%, CCc1nnc(SCc2nc(-c3cccc(C)c3)oc2C)c2cc3sc(C)cc3n12 -4.34%, CCN(CC)/[N+]([O-])=N/OCOC(=O)Cc1c(C)n(C(=O)c2ccc(Cl)cc2)c2ccc(OC)cc12 37.6%, Cc1cc(NC(=O)c2ccc(-c3ccc(Cl)cc3)o2)cc(-c2nc3ncccc3o2)c1O -5.56%, COC(=O)c1ccc(NC(=O)c2cnn(-c3ccc(Cl)cc3)c2C2CCN(C(=O)OC(C)(C)C)CC2)cc1 -3.85%, CCc1cc2c(-c3ccccc3)cc(=O)oc2c2c1OCN(Cc1ccc(C)cc1)C2 -21.9%, CCOC(=O)C1CCCN(Cc2nc(N)nc(Nc3ccc(C)cc3)n2)C1 (centres undefined) -0.383%, Cc1ccc(Cn2cnc3c(cnn3C(C)(C)C)c2=O)c(F)c1 38.8%, Cc1ccc(S(=O)(=O)N(CC(=O)Nc2ccc(Cl)cc2Cl)c2ccccc2C)cc1 59.9%, Cc1cc(O)c(C(c2ccccc2)N2CCN(c3ccccc3F)CC2)c(=O)n1Cc1ccco1 (centres undefined) 19%, CC(=O)Nc1ccc(NC(=O)CCCc2nc(-c3ccc(C(C)(C)C)cc3)no2)cc1 -23.6%, O=C(Nc1cccc2cccnc12)C(F)(F)F -10.4%, O=C(O)c1ccc(Nc2nc(-c3ccccc3)c3cc(Br)ccc3n2)cc1 16.7%, Cc1ccc2nc(CN3CCN(S(=O)(=O)c4ccc(C)c(C)c4)CC3)oc2c1 -6.53%, COc1ccc(-c2nc3sc(CCNS(=O)(=O)c4ccc(F)c(C)c4)c(C)n3n2)cc1 16.5%, COc1ccc(NC(=O)c2cc3cc(C)ccc3n2C)cc1 -10.1%, COc1cccc(C(=O)NC2=NC(c3ccc(N(C)C)cc3)CC(=O)N2)c1 (centres undefined) 4.87%, COc1ccc(NC(=O)C2CCCN(S(=O)(=O)c3c(C)[nH]c(=O)[nH]c3=O)C2)c(OC)c1 (centres undefined) -13.7%, CCOC(=O)c1cccc(NS(=O)(=O)c2cn(C)c(C)n2)c1 9.58%, COc1ccccc1-c1nnc(C2CCN(C(=O)c3ccc(Cl)cc3)CC2)o1 -16.2%, Cc1ccc(SCC(=O)Nc2ccc3oc(-c4ccccc4C)nc3c2)cc1 7.73%, CCN(CC)c1nn2c(=O)c(C(=O)NCCc3ccccc3)cnc2s1 26.2%, CCc1ccc(CNC(=O)c2ccc(CS(=O)c3ccc(Br)cc3)o2)cc1 (centres undefined) 34.7%, CN1CCN(/[N+]([O-])=N/Oc2ccc([N+](=O)[O-])cc2[N+](=O)[O-])CC1 -8.85%, COc1cc(OC)cc(-c2nc3nc(C)c(CCC(=O)Nc4ccccc4)c(C)n3n2)c1 -13.4%, COc1cc(NC(=O)Cn2nc(-c3ccc(C)c(C)c3)ccc2=O)cc(OC)c1 -17.3%, CCOc1ccccc1CNC(=O)c1cnc2c(-c3ccc(OCC)c(OCC)c3)c(C)nn2c1C -5.19%, O=C(NCc1ccc(F)cc1)c1ccc2nc(N3CCCCC3)sc2c1 -15.1%, CCN(CCCNC(=O)c1cc2c(=O)n(CC)c3ccccc3c2s1)Cc1ccccc1 14.6%, CCn1c(C(=O)Nc2cc(Cl)ccc2C)cc2sc(Cl)cc21 16.9%, COc1cccc(CNC(=O)c2cc(=O)[nH]c3ccc(S(=O)(=O)N4CCCCC4)cc23)c1 -1.14%
